Results as given in PubChem BioAssay AID1259418 (Broad Institute, 2018).
About 840 (25%) of roughly 3,400 compounds were called active. About 11% were inconclusive and are not listed. These entries were drawn from the full list. Results with a measured potency or affinity are listed apart. Unmarked numbers belong to inactive results.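 How the source made its calls: active means fitted half-maximal concentration of signal decrease at or below twice the sample's top tested concentration; inconclusive means flat curve between -70 and -30 percent, or poor fit; inactive means flat within 30 percent, signal rise, or potency above limit.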

Assay: inhibitors of Toxoplasma growth in IFN-γ-primed HeLa – cell-based, ME49Luc, luciferase, 72 h, dose response (AID 1259418)
Conditions: T. gondii ME49Luc in IFN-y HeLa, hits give low values, -100% = high-dose IFN-γ control wells; at 19.5 µM unless noted

Compound | max activity
NC(=O)C1(N2CCCCC2)CCN(c2ncc(NC(=O)c3ccccc3F)cc2C(=O)O)CC1 | 15.7% [at 2.6 µM]
CCCc1ccc(S(=O)(=O)N2CCc3nc(-c4cccc(OC)c4)sc3C2)cc1 | -6.99% [at 2.6 µM]
COc1cc(OC)cc(C(=O)N2CCC3(CC2)Nc2ccc(C)c(C)c2-n2cccc23)c1 | -13.1% [at 0.35 µM]
O=C(NCCc1csc(-c2ccccc2)n1)C1CCN(C(=O)Cc2ccc(Cl)cc2)CC1 | 8.14%
COc1cccc(CC(=O)N2CCC(C(=O)NCCc3csc(-c4ccccc4)n3)CC2)c1 | 8.89% [at 10 µM]
COc1ccc(-c2nc3c([nH]2)c(=O)n(C)c(=O)n3C)cc1OC | 40.8% [at 0.35 µM]
Cc1ccc(CCNC(=O)CCC2Nc3c4ccccc4nc(=S)n3C2=O)cc1 (stereo unspecified) | 13.4% [at 10 µM]
CN(C)CC(=O)N1C[C@@H]2N[C@H](C1)C2c1ccc(C2=CCCCC2)cc1 (stereo partly specified) | 18.8% [at 9 µM]
COc1cccc(S(=O)(=O)N2CC[C@@H]3[C@H](CO)Nc4ccc(C5=CCCCC5)cc4[C@@H]32)c1 | 8.73% [at 10 µM]
Cc1nc(CCNC(=O)[C@H]2CCCN2S(=O)(=O)c2cccs2)cs1 | 7.39% [at 0.16 µM]
O=C(NCCCN1CCC(N2CCCCC2)CC1)c1nnc2ccc(-c3ccccc3)nn12 | 16.2% [at 0.16 µM]
Cc1cccc(C(=O)N2CCC3(CC2)Nc2ccc(C)c(C)c2-n2cccc23)c1 | 11.2% [at 0.68 µM]
Cc1oc(-c2ccccc2)nc1Cn1nnc(-c2nc(-c3ccc4c(c3)OCO4)no2)c1C | 8.48% [at 10 µM]
COc1ccc(-c2nc(NCC3CCN(Cc4cccc(C)c4)CC3)c3ccccc3n2)cc1 | -18.6% [at 2.6 µM]
COc1cccc(CN2CCc3nc(SCc4nc(-c5ccccc5)oc4C)[nH]c(=O)c3C2)c1 | 24.2% [at 2.6 µM]
COc1ccc(-c2nc(NCC3CCN(Cc4cccc(Cl)c4)CC3)c3ccccc3n2)cc1 | -31.6% [at 10 µM]
O=S(=O)(Cc1ccccc1)N1CC2CN(Cc3cccc(Cl)c3)CC2C1 (stereo unspecified) | 9.94%
COc1cccc(CNC(=O)N2CCc3nc(-c4ccccc4)sc3C2)c1 | -15% [at 5 µM]
COCCC(=O)c1cc2c(s1)CCN2Cc1cccnc1 | 26.4%
Cc1ccccc1S(=O)(=O)N1CCCCN2[C@H](CO)[C@H](c3ccc(C#CCN(C)C)cc3)[C@H]2C1 | 23.7%
Cc1ccccc1S(=O)(=O)N1CCCCN2[C@H](CO)[C@H](c3ccc(C#CCN(C)C)cc3)[C@@H]2C1 | -17.9%
Cc1cccc(N2CCN(c3nc(-c4ccc(Cl)cc4)nc4ccccc34)CC2)c1C | 10.6%
c1cc(-c2nccn2CCn2ccnc2)ccn1 | 11.4%
COc1cccc(CNc2nc(-c3ccc(Cl)cc3)nc3ccccc23)c1 | -22% [at 1.35 µM]

Compound | max activity
O=S(=O)(c1cccc(F)c1)N1CC[C@@H]2[C@H]1c1cc(Br)ccc1N[C@@H]2CO | 35.2% [at 10 µM]
OC[C@@H]1Nc2ccc(-c3cccc(F)c3)cc2[C@H]2[C@@H]1CCN2Cc1ccc(F)cc1 | 42.2% [at 10 µM]
Cc1ccc(-c2csc(-c3cccn3CC(=O)N3CCC4(CC3)OCCO4)n2)cc1 | 11.8% [at 5 µM]
Cc1oc(-c2ccccc2)nc1Cn1nnc(-c2nc(-c3ccc(F)c(Cl)c3)no2)c1C | -12.6% [at 1.35 µM]
O=C(COc1ccccc1)N1CCC2(CC1)Nc1cc(F)ccc1-n1cccc12 | 10.6% [at 5 µM]
CCOc1ccc(-c2nc(CN3CCN(C(=O)Nc4ccccc4C(=O)OC)CC3)c(C)o2)cc1 | 6.24% [at 0.16 µM]
COc1cc(CCC(=O)N2CCC3(CC2)Nc2ccc(C)c(C)c2-n2cccc23)cc(OC)c1OC | -12.8% [at 2.6 µM]
O=C(c1ccc(F)cc1)N1CCC2(CC1)Nc1ccc(Cl)cc1-n1cccc12 | 13.8% [at 0.68 µM]
O=C(c1ccccc1F)N1CCC2(CC1)Nc1ccc(Cl)cc1-n1cccc12 | -6.53% [at 0.35 µM]
COc1ccc(-c2nc(NCCc3ccc(SC)cc3)c3ccccc3n2)cc1 | -32.9%
CCOC(=O)CSC1=Nc2ccccc2C2=NC(CC(=O)NCc3ccc(F)cc3)C(=O)N12 (stereo unspecified) | 17.3%
CC(C)C#Cc1ccc([C@H]2[C@@H](CO)N3C(=O)CN(S(=O)(=O)c4ccccc4)C[C@H]23)cc1 | -8.27% [at 10 µM]
CS(=O)(=O)N1CC(=O)N2[C@H](CO)[C@@H](c3ccc(C#CCC4CCCC4)cc3)[C@H]2C1 | 29.5% [at 11 µM]
CS(=O)(=O)N1CC(=O)N2[C@H](CO)[C@H](c3ccc(C#CCC4CCCC4)cc3)[C@@H]2C1 | 13.6% [at 10 µM]
CS(=O)(=O)N1CC(=O)N2[C@@H](CO)[C@H](c3ccc(C#Cc4ccc(F)cc4)cc3)[C@@H]2C1 | 11.8% [at 10 µM]
CC(C)C#Cc1ccc([C@H]2[C@@H](CO)N3C(=O)CN(S(=O)(=O)c4ccccc4)C[C@@H]23)cc1 | 19.2% [at 10 µM]
CS(=O)(=O)N1CC(=O)N2[C@H](CO)[C@@H](c3ccc(Br)cc3)[C@H]2C1 | 27.1%
Cc1ccc(C)c(CSc2ccc(-c3sc(-c4ccc(F)cc4)nc3C)nn2)c1 | -9.1% [at 5 µM]
COc1ccc(-c2nc(NCc3ccccc3OC)c3ccccc3n2)cc1 | -10.7% [at 0.68 µM]
O=C(Nc1ccc(-c2nc(-c3cccc(Br)c3)co2)cc1)Nc1cccc(F)c1 | -13.2% [at 2.6 µM]
COc1ccc(-n2c(C)cc(CNS(=O)(=O)c3ccc4c(c3)CCC(=O)N4)c2C)cc1 | 35.1%
O=C(NCCc1csc(-c2ccccc2)n1)[C@H]1CSCN1S(=O)(=O)Cc1ccccc1 | 17.7% [at 2.6 µM]
O=C(NCCc1csc(-c2ccccc2)n1)[C@H]1CSCN1S(=O)(=O)c1ccc(F)cc1 | 15.5% [at 10 µM]
CCS(=O)(=O)N1CSC[C@@H]1C(=O)NCCc1csc(-c2ccccc2)n1 | 7.03% [at 5 µM]

Compound | max activity
Cc1ccccc1S(=O)(=O)N1CSC[C@@H]1C(=O)NCCc1csc(-c2ccccc2)n1 | -13% [at 0.16 µM]
O=C(NCCc1csc(-c2ccccc2)n1)[C@H]1CSCN1S(=O)(=O)c1ccccc1 | 14.6%
CCc1ccc(S(=O)(=O)N2CSC[C@@H]2C(=O)NCCc2csc(-c3ccccc3)n2)cc1 | -11.2% [at 0.68 µM]
COc1ccc(-c2nc(N3CCN(c4ccc(C)cc4C)CC3)c3ccccc3n2)cc1 | -12.6% [at 0.16 µM]
COc1ccc(CC(=O)Nc2ccc(-c3nc(-c4cc(C)ccc4C)co3)cc2)cc1 | 17.8% [at 0.16 µM]
COc1ccc(NC(=O)N2CC[C@@H]3[C@H]2c2cc(C4=CCCCC4)ccc2N(C)[C@H]3CO)cc1 | 18.9% [at 0.3 µM]
CN1c2ccc(C3=CCCCC3)cc2[C@@H]2[C@@H](CCN2C(=O)C2CCOCC2)[C@H]1CO | 43.9%
Cc1ccc(-c2coc(-c3ccc(NC(=O)C(C)C)cc3)n2)cc1 | 38.3%
COc1ccc(C)cc1NC(=O)Nc1ccc(-c2nc(-c3cc(C)ccc3C)co2)cc1 | 9.85% [at 0.35 µM]
Cc1cc(C)c2c(=O)n(Cc3nc(-c4cccc(Cl)c4)oc3C)c(=O)n(-c3ccccc3)c2n1 | -9.3% [at 0.16 µM]
COc1ccccc1CNC(=O)CC1N=C2c3ccccc3N=C(SCc3ccccc3F)N2C1=O (stereo unspecified) | 21.2% [at 1.35 µM]
O=C(Cc1cccc(F)c1)Nc1ccc2c(c1)CCC(=O)N2 | -7.77%
O=C(C[C@@H]1CC[C@@H]2[C@H](COC[C@@H](O)CN2C(=O)Nc2cc(Cl)cc(Cl)c2)O1)N1CCOCC1 | 20.4%
COCCO[C@H]1CCN(Cc2c(C)noc2C)[C@H]1Cc1ccccc1 | 11.4%
Cc1ccc(-c2coc(-c3ccc(NC(=O)Cc4cccs4)cc3)n2)c(C)c1 | 116%
COc1cc(OC)cc(C(=O)Nc2ccc(-c3nc(-c4ccccc4)co3)cc2)c1 | -34% [at 1.35 µM]
Cc1ccc(S(=O)(=O)N2CC[C@@H]3[C@@H](CO)Nc4ccc(-c5cccc(C(=O)N(C)C)c5)cc4[C@@H]32)cc1 | 30.1% [at 10 µM]
O=S(=O)(c1cccc(F)c1)N1CC[C@@H]2[C@H]1c1cc(C#Cc3ccccc3F)ccc1N[C@@H]2CO | 6.78% [at 0.3 µM]
N#Cc1cccc(-c2ccc3c(c2)[C@H]2[C@H](CCN2C(=O)c2ccccc2F)[C@@H](CO)N3)c1 | 16.6% [at 10 µM]
O=C(c1ccc2c(c1)OCO2)N1CC[C@@H]2[C@H]1c1cc(C#Cc3ccccc3)ccc1N[C@@H]2CO | 33.7% [at 10 µM]
COc1ccccc1-c1ccc2c(c1)[C@@H]1[C@@H](CCN1S(=O)(=O)c1ccc(C)cc1)[C@H](CO)N2 | 39.6% [at 5 µM]
COc1ccccc1-c1ccc2c(c1)[C@H]1[C@H](CCN1S(=O)(=O)c1ccc(C)cc1)[C@@H](CO)N2 | 38.9%
Cc1ccc(S(=O)(=O)N2CC[C@@H]3[C@H](CO)Nc4ccc(-c5cccc(C(=O)N(C)C)c5)cc4[C@@H]32)cc1 | 26.4% [at 5 µM]
